# An excerpt weighted towards active compounds, which were near 9.4% of everything screened.
# Rab9 promoter act = activators of Rab9 promoter; Huh7 Rab9 promoter-luciferase reporter, luminescence, 24 h; Potency, µM (highest dose often 9.22 µM), for the others: at the top dose activation, negative = inhibition, most hits filed as activators; actives 2.8% (n = 320,000); AID 485297; further: % of control where 0% means no effect; nearly all actives have a fitted effect of over 60% in size
#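 Huh7 cells stably carrying Rab9 promoter–luciferase reporter, plated 1500 cells/well, compound added after 2 h and incubated 24 h at 37 °C; luciferase luminescence then read after 10 min with detection reagent.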
# FLuc counter = firefly luciferase modulation, counter-screen for miR-21 project; actives 6.9% (n = 360,000); AID 588342; purified FLuc, Km substrates, luminescence inhibition; Potency, µM (titrated, usually from 57.5 µM), inactives show at the top dose activity change, negative = inhibition, usual class: inhibitors;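 further: plate controls were vehicle for no effect and reference inhibitor for full effect; nearly all actives have a fitted effect of over 55% in size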
# Target sequence (P08659 whole entry, looked up): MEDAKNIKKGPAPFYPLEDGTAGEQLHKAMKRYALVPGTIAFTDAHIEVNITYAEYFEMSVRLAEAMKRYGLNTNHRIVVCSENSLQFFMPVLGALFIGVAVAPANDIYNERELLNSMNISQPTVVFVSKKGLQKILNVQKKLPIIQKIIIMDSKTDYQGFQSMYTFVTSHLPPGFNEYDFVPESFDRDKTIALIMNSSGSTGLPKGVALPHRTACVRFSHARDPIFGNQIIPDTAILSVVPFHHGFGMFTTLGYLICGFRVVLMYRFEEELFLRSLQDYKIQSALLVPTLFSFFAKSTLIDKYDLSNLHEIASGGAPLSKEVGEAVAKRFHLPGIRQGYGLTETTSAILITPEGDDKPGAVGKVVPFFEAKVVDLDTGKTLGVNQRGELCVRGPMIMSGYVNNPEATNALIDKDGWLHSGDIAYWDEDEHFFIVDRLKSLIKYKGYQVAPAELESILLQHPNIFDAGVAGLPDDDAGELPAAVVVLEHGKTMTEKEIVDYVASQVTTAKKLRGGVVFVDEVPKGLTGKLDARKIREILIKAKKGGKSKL
#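 Purified P. pyralis luciferase (10nM final) with 10uM D-luciferin and 10uM ATP (Km levels) in 50mM Tris acetate pH 7.5, 10mM Mg acetate, 0.01% Tween-20, 0.05% BSA; qHTS 6-point titration, ~60 µM downward; luminescence read.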
# ELG1 DNA repair = inhibitors of ELG1-dependent DNA repair in HEK293T cells; actives 2.3% (n = 330,000); HEK293T ELG1-luciferase reporter, luminescence, 16 h; DNA damage induced by 5-fluorouridine; Potency, µM (series often up to 46.1 µM), for inactives: at the highest dose activity change, negative = inhibition, most hits filed as inhibitors; further: on the % scale 0 is the no-effect control and ±100 the full control effect; nearly all actives have a fitted effect of over 55% in size
#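 5-Fluorouridine DNA damage + compound/DMSO, 2,000 cells/well, 16 h, 37 °C/5% CO2. ONE-Glo, 30 min RT, luminescence. Readout = decrease in reporter signal.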
# NPC1 promoter act = activators of NPC1 promoter | Potency, µM (highest dose often 9.22 µM), without a hit: at the top dose activation, usual class: activators | Huh7 NPC1 promoter luciferase reporter, 24 h | actives 2.4% (n = 320,000); further: % of control where 0% means no effect; nearly all actives have a fitted effect of over 60% in size
#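 Luminescence from an NPC1 promoter-driven luciferase reporter in stably transfected Huh7 cells was measured after 24 h compound treatment at 37 °C, followed by 10 min ambient incubation with luciferase detection reagent.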
# ELG1 genotoxic = inducers of genotoxicity in HEK293T ELG1-luciferase cells; HEK293T ELG1-luciferase reporter, luminescence, 16 h; actives 1.3% (n = 330,000); Potency, µM (doses to about 46 µM), for inactives: at the highest dose activity change, positive = activation, hits mostly activators; further: % of control where 0% means no effect; nearly all actives have a fitted effect of over 60% in size
#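 After overnight (16 hr) compound treatment at 37 °C, ELG1-luciferase HEK293T cells were lysed with ONE-Glo; luminescence quantified 30 min later at room temperature.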
# SMN2 splice up = enhancers of SMN2 splice variant expression; HEK293 SMN2-luciferase splicing reporter, luminescence, 30-36 h; Potency, µM (highest dose often 46.1 µM), for the others: at the highest dose activity change, positive = activation, hits mostly activators; actives 2.8% (n = 210,000); AID 1458; further: % of control where 0% means no effect; nearly all actives have a fitted effect of over 55% in size
#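 HEK293 cells carry an SMN2 minigene-luciferase reporter in which exon 7 inclusion puts luciferase in frame. Cells were seeded at 2000 cells/well, attached for 10-12 hours, then exposed to compounds for 30-36 hours at 37C before ONE-Glo luminescence.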
# * = called active by the depositor; ? = inconclusive; . = no result shown; ! = not active in a repeat; [ ] = remark or other dose. The call rests on the fitted dose curve; in most records, active means well fitted curve in the direction sought with a large enough effect; inconclusive means small, poorly fitted or top-dose-only effect, or another doubt; inactive means no such curve, though single readings can be large; an effect the other way counts as inactive or inconclusive. Potency means the concentration at half of the fitted maximal effect.
SMILES,Rab9 promoter act,FLuc counter,ELG1 DNA repair,NPC1 promoter act,ELG1 genotoxic,SMN2 splice up
COc1ccc(N/C=C2\CCc3ccccc3C2=O)cc1,0.1µM*,0.054µM*,?,0.25µM*,?,.
COc1ccc(CNCC(O)(c2ccccc2)c2ccccc2)cc1OC,-8%,0%,23µM*,-8%,-6%,-46%
CCC(C)NC(=O)CSc1c2c(nc3cc(Cl)ccc13)CCCC2 (centres undefined),.,0%,.,.,.,0%
CCn1cc(CNC(=O)c2cc(-c3ccc(C)c(C)c3)nc3ccccc23)c(C)n1,.,2.4µM*,.,.,.,12%
Cc1ccc(NC(=O)CCn2cnc3cc(C)c(C)cc32)cc1,-1%,-11%,-2%,-1%,-2%,-5%
CCOc1ccc(OC(=O)c2cn(-c3ccc(C)cc3)c(=O)c3ccccc23)cc1,.,4%,.,.,.,.
COc1ccc(OC)c(NC(=O)Cn2c(=O)n(-c3ccc(Cl)cc3)c(=O)c3c(C)c(C)sc32)c1,.,1%,.,.,.,6%
O=C(NCc1cccs1)c1nn(-c2ccccc2F)nc1CO,.,6%,.,.,.,-59%
CCOc1cc2[nH]c(=O)n(CCCC(=O)N3CCN(c4ccc(OC)cc4)CC3)c(=O)c2cc1OCC,.,3%,.,.,.,.
Cc1ccc(-c2cc(C(F)F)n3ncc(C(=O)N4CCCc5ccccc54)c3n2)cc1,-2%,2%,-28%,-4%,5%,6%
CCCC[C@]12Cc3ccccc3C(O1)c1c(cc(-c3ccccc3)oc1=O)O2,-15%[1.84 µM],-19%[11.5 µM],.,-18%[1.84 µM],.,.
Cc1ccc2c(c1)c(=O)c(S(=O)(=O)c1ccc(C)c(C)c1)cn2CC(=O)Nc1ccccc1,.,0%,.,.,.,-2%
CCC(C)Cn1c(C)nc2ccccc21 (centres undefined),-2%,3%,9.2µM*,-2%,-6%,-72%
COC(=O)c1cn(-c2ccccc2)nc1-c1ccc(OC)cc1,-4%,-13%,26µM*,-4%,-3%,-2%
Cc1ccc(Cl)cc1N1CCN(C(=O)c2cc(S(=O)(=O)N3CCCCC3)cn2C)CC1,.,3%,.,.,.,.
COC(=O)c1ccc(N2CCCCC2)c(NC(=O)c2ccco2)c1,-7%,2%,23µM*,-5%,-6%,.
COc1ccc(NS(=O)(=O)c2cccc(C(=O)N(C)CC(=O)Nc3ccc(C)cc3)c2)cc1,-12%,1%,1%,-6%,-4%,.
O=C(COc1ccccc1F)Nc1c(C(=O)Nc2cccc(F)c2)oc2ccccc12,.,6%,.,.,.,6%
CNc1ccccc1C(C)(C)c1cc(-c2cccc(Br)c2)no1,-18%,-9%,9.2µM*,-15%,-6%,.
c1ccc2c(c1)Nc1cc3ccccc3cc1S2,3.5µM*,-27%,?,3.2µM*,10%,.
Cc1cnc(NC(=O)c2ccc3c(c2)C(=O)N(Cc2cccnc2)C3=O)s1,2%,1.7µM*,-2%,3%,4%,.
O=C(Nc1ccccc1NC(=O)c1csnn1)c1csnn1,2%,-2%,-1%,-3%,3%,.
COc1ccc(C(=O)COC(=O)c2ccccc2NS(=O)(=O)c2ccc(O)c([N+](=O)[O-])c2)cc1,0%,11µM*,?,-3%,0%,.
O=C1/C(=C/c2cccc(Cl)c2)CSc2sccc21,-2%,1%,-10%,-1%,-2%,.
COc1ccc([C@@H]2CC(=O)c3c(O)cc(O)cc3O2)cc1O,?,15µM*,?,?,?,7%[20.6 µM]
SMILES,Rab9 promoter act,FLuc counter,ELG1 DNA repair,NPC1 promoter act,ELG1 genotoxic,SMN2 splice up
Cc1ccccc1C(=O)Nc1nnc(S(=O)(=O)N2CCCCCC2)s1,0%,13µM*!,?,-7%,0%,.
C=CCN(c1ccccc1)S(=O)(=O)c1cccc(C(=O)Nc2nc3ccccc3[nH]2)c1,-7%,-1%,23µM*,-1%,-8%,1%
CCn1c(C(=O)OC)cc2c1ccn2-c1ccc(F)cc1,?,9.5µM*,?,?,16µM*,16µM*
Cc1ccc(CCNC(=O)c2sc3nc4n(c(=O)c3c2C)CCCC4)cc1,.,-8%,.,.,.,.
COc1ccc(Cl)cc1NC(=O)N1CCN(Cc2cc(=O)n3nc(-c4ccccc4)sc3n2)CC1,.,0%,.,.,.,.
NC(=O)C1CCN(C(=O)CCSc2ccc(Cl)cc2)CC1,22%,-7%,?,11%,8%,1%
